# Laboratory results reported in PubChem BioAssay (NCI).
# The panel holds about 83,000 compounds, 20% with a hit somewhere; the sample as a whole holds those more often.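 The test compound was applied at a single concentration to cells in 96-well plates for 48 hours, and percent growth was recorded.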 Unmarked numbers belong to inactive results. The source made the active and inactive calls. The calls were made as follows: active = growth percent below 10; inactive = the rest.
# Columns and labels:
# Assay in all cases: NCI-60 one-dose screen, 48 h (100 = growth as untreated, 0 = no growth, -100 = all killed)
# Settings in all cases: 10 µM
# SN12C renal = test system: SN12C renal
# UO-31 renal = test system: UO-31 renal
# TK-10 renal = test system: TK-10 renal
# ACHN renal = test system: ACHN renal
# CAKI-1 renal = test system: CAKI-1 renal
# A498 renal = test system: A498 renal
# MOLT-4 leukemia = test system: MOLT-4 leukemia
# SR leukemia = test system: SR leukemia
# RPMI-8226 leukemia = test system: RPMI-8226 leukemia
# OVCAR-8 ovarian = test system: OVCAR-8 ovarian
# OVCAR-5 ovarian = test system: OVCAR-5 ovarian
# OVCAR-4 ovarian = test system: OVCAR-4 ovarian
# SK-OV-3 ovarian = test system: SK-OV-3 ovarian
# IGROV1 ovarian = test system: IGROV1 ovarian
# OVCAR-3 ovarian = test system: OVCAR-3 ovarian
# HS 578T breast = test system: HS 578T breast
# NCI/ADR-RES ovarian = test system: NCI/ADR-RES ovarian
# T-47D breast = test system: T-47D breast
# CCRF-CEM leukemia = test system: CCRF-CEM leukemia
Compound,growth (SN12C renal),growth (UO-31 renal),growth (TK-10 renal),growth (ACHN renal),growth (CAKI-1 renal),growth (A498 renal),growth (MOLT-4 leukemia),growth (SR leukemia),growth (RPMI-8226 leukemia),growth (OVCAR-8 ovarian),growth (OVCAR-5 ovarian),growth (OVCAR-4 ovarian),growth (SK-OV-3 ovarian),growth (IGROV1 ovarian),growth (OVCAR-3 ovarian),growth (HS 578T breast),growth (NCI/ADR-RES ovarian),growth (T-47D breast),growth (CCRF-CEM leukemia)
O=c1cc(-c2ccccc2)[nH]n1-c1nc2ccccc2[nH]1,49.5%,38.4%,63.1%,37.2%,45.9%,1.96% (active),-18.6% (active),39.3%,40.2%,35%,98.6%,25.3%,75.7%,38.9%,60.9%,69.5%,29.1%,62%,
CC/C(=C(/c1ccc(OCCN(C)C)cc1)c1ccc(OC(=O)CCCCCCCCC(=O)c2c(C)[nH]c(/C=C3\N=C(c4ccc[nH]4)C=C3OC)c2C)cc1)c1ccccc1,74.7%,62.2%,98%,87.6%,47.1%,,36.2%,47.8%,48.4%,86.8%,,61.6%,80.7%,90.3%,89.6%,58.3%,91.8%,48.3%,23.5%
Cn1c([N+](=O)[O-])cnc1/C=C1\Oc2ccccc2C1=O,-18.2% (active),-39.3% (active),-28.8% (active),3.1% (active),-23% (active),-3.16% (active),,9.62% (active),-7.1% (active),-26% (active),0.959% (active),10.5%,-15.9% (active),-29.5% (active),-21% (active),-21.8% (active),-5.9% (active),87.3%,2.77% (active)
COc1ccc(-c2cc(/C=C3\C(=O)Nc4ccc(OC)cc43)[nH]n2)cc1,42.7%,40.6%,48.9%,52.5%,33%,23.3%,27%,20.1%,20.6%,48.8%,82.5%,79.8%,33.6%,31.8%,2.64% (active),14%,21.7%,47.3%,
O=C1Nc2ccc(Cl)cc2/C1=C\c1c(-c2ccc(Cl)cc2)nc2sc(C3CC3)nn12,75.7%,63.7%,52.9%,44.4%,45.7%,14.9%,,44.2%,69.5%,26.5%,77.8%,9.28% (active),39.2%,71.5%,63.9%,7.42% (active),45%,50.7%,93.6%
O=C1NC(=O)c2ncccc21,105%,104%,,110%,96.4%,110%,106%,111%,99.3%,100%,107%,113%,101%,107%,113%,124%,106%,102%,99.1%
CCC(=O)N1C/C(=C/c2ccc(Br)cc2)C(=O)/C(=C/c2ccc(Br)cc2)C1,-48.8% (active),-95.9% (active),,-54.9% (active),-25.9% (active),-66.4% (active),-15.1% (active),-35.6% (active),-28.2% (active),-7.14% (active),-22.8% (active),-0.254% (active),-30.6% (active),-67.6% (active),-62.6% (active),9.3% (active),10.2%,13%,-12% (active)
Cc1ccc(C)c(C(O)(c2cc(C)ccc2C)C2(O)CCCCC2)c1,96.8%,87.7%,,89%,80.5%,94.5%,71.5%,85.1%,89.7%,97.5%,97.9%,93%,90.9%,104%,93.6%,94.1%,94.8%,72.5%,94.3%
COc1cc(-c2cc(-c3cc4c([nH]c5ccccc54)c(-c4cc(OC)c(OC)c(OC)c4)n3)cc(-c3ccccc3)n2)cc(OC)c1OC,54.6%,36.9%,,62.8%,32.9%,54.5%,18.5%,16.7%,46%,70.2%,88.6%,58.6%,90.7%,74.6%,72.3%,52.5%,42%,43.3%,37.9%
COc1ccc(C2=Nc3c(C)nn(-c4ccccc4)c3NC(c3ccc(Oc4ccnc5cc(Cl)ccc45)c(OC)c3)C2)cc1 (stereo unspecified),72.5%,53%,,76.4%,70.8%,54.2%,51.4%,-0.699% (active),56.7%,75.2%,95.2%,43%,74.7%,73.4%,79.9%,78.6%,79.9%,61.9%,71.2%
Nc1nc(-c2ccccc2Cl)cc(-c2ccc(Cl)cc2Cl)n1,79.6%,62.5%,,86%,68%,53.7%,52.6%,25.4%,35.2%,71.2%,96.2%,79.6%,93%,74.7%,85.2%,61.9%,79.8%,63.7%,57.5%
COc1ccc(-c2nc(-c3nc4ccc(OC)cc4[nH]3)cc3c2[nH]c2ccccc23)cc1,20.7%,8.19% (active),,31.9%,0.0135% (active),46.3%,47.3%,33.6%,-28.2% (active),17.5%,,52.8%,99.2%,21.1%,51.9%,18.8%,32.9%,25.5%,11%
COc1ccc(-c2ccc(-c3ccc(C(=N)N)cn3)o2)cc1,74.9%,30.7%,,80.6%,75.1%,59.4%,52.7%,10.3%,28.3%,76.3%,76.9%,61.4%,78.4%,75.2%,97.1%,94.1%,88.1%,69.1%,74.3%
FC(F)(F)c1ccc(-c2cnc(-n3cc(COCCN4CCCCC4)nn3)nc2NC2CCCCCC2)cc1,60.4%,-6.86% (active),,35.7%,46.6%,66%,-24.1% (active),-37.4% (active),-29.1% (active),54.7%,67.9%,39.9%,56.8%,36.7%,37.1%,,70.6%,30.5%,-5.93% (active)
CC(=O)c1nc2ccccc2n1CCN1CCN(C)CC1,46.7%,53.1%,,78%,94.1%,36.6%,49.9%,6.52% (active),3.09% (active),34.8%,53.7%,64.6%,27.4%,39.3%,4.3% (active),48.3%,97%,33.4%,3.66% (active)
CSc1nc(=O)n(Cc2ccc(Cl)cc2)c(=O)[nH]1,107%,112%,,103%,112%,103%,105%,95.5%,103%,98.8%,102%,110%,99.7%,132%,114%,105%,105%,90.1%,100%
O=C1/C(=C\c2ccc(Cl)cc2)CN(C(=S)Nc2ccccc2)C/C1=C\c1ccc(Cl)cc1,-52% (active),-95% (active),,-86.8% (active),-17.6% (active),,5.1% (active),-15.1% (active),-29.8% (active),-5.17% (active),-74.1% (active),-26% (active),-42.3% (active),-72.9% (active),-87.6% (active),,1.25% (active),-2.82% (active),-2.03% (active)
